Where “and” joins values, the source holds several entries; their conditions need not be identical. Equal values may be shown once. Compounds without any hit were thinned out: in the full panel of roughly 83,000, 20% have a hit.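 Growth was measured after 48 h exposure to one concentration of compound in 96-well plates. Values under 10 count as active.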 Unmarked numbers belong to inactive results. Calls of active or inactive are those of the source.

Consider 40 molecules from PubChem BioAssay (NCI).

This assay concerns MDA-MB-468 breast. Put plainly: NCI-60 one-dose screen, 48 h (100 = growth as untreated, 0 = no growth, -100 = all killed). The following applies: 10 µM unless noted.
As to `CNC(=O)c1cc(COc2nnc(Nc3ccc(Cl)cc3)c3ccoc23)ccn1`, the growth was 65%.
As for `COc1cc(OC)cc(C2C3=C(COC3=O)Nc3cc(OC)ccc32)c1` (stereo not given), the growth was -8.19% (active).
Consider `COC(=O)c1c2c(c(C)[n+]([O-])c1C)C(=O)C(NCc1ccc(F)cc1)=CC2=O`, for which the growth was -9.79% (active).
For the molecule `COc1ccc(Nc2nn3c(SCC(=O)c4ccc(C)cc4)nnc3s2)cc1`, the growth was 87.1%.
The figure for `O=S(=O)(NCCCNc1nccc(-c2c(-c3cccc(F)c3)nc3sccn23)n1)c1cccc2ccccc12` is 59.3%; for `O=C1c2c(O)cc(O)cc2O[C@@H](c2ccc(O)cc2)[C@@H]1c1c(O)cc(O)c2c(=O)cc(-c3ccc(O)c(O)c3)oc12` it is 113%; for `CC(=O)N1Cc2ccccc2C(C)Cc2cc(Cl)ccc21` (stereo not given) it is 113%.
For `Cn1cc(-c2nc(N)nnc2-c2c[nH]c3ccccc23)c2cc(Br)ccc21`, the growth is 33%.
For `COc1cc2c(=O)n(CCCn3ccnc3)c3c4cc5c(cc4ccc3c2cc1OC)OCO5` the value was -37.3% (active); for `CCOCC[P+](c1ccccc1)(c1ccccc1)c1ccccc1`, 2.17% (active); for `CN(C)c1ccc(C(=O)c2ccc(N(C)C)c(N)c2)cc1N`, -20.9% (active).
The figure for `CCN1CCN(Cc2ccc(NC(=O)Nc3nc4ccc(Oc5ccnc(C(=O)NC)c5)cc4s3)cc2C(F)(F)F)CC1` is -66.3% (active); for `CC(O)Cn1cnc2c1c(=O)n(C)c(=O)n2C` (stereo not given) it is 78.5%; for `Cn1ncc2ncc(-c3ccc4ncc(C#N)c(N5CCc6cc(F)c(Cl)cc65)c4c3)cc21` it is 8.25% (active).
Take `Nc1nc(N)c2nc(CNc3ccc(C(=O)NC(CCC(=O)O)C(=O)O)cc3)cnc2n1` (stereo not given): the growth is 13.1% and 12%.
For the molecule `C#C[C@]1(O)CC[C@H]2[C@@H]3CC=C4c5sc(Nc6ccccc6)nc5CC[C@]4(C)[C@H]3CC[C@@]21C`, the growth is 7.27% (active).
For `[2H]C1([2H])CCN(C(=O)C2CC2)c2cc(NS(=O)(=O)c3ccc(-c4cccc(C(N)=O)c4)cc3)ccc21`, the growth is -5.25% (active).
In the case of `NCCCNc1nc2ccccc2c2c(=O)c3cc(F)ccc3sc12`, the growth was 1.26% (active).
For `COc1ccc2c(c1)c(=O)oc1c(C)c(OCC(C)=O)ccc12` the value was 88.5%; for `Cc1ccc(-n2c(-c3cc4c([nH]c5ccccc54)c(-c4cccc(O)c4)n3)n[nH]c2=S)cc1`, -32.3% (active); for `O=C(Nc1ccc(I)cc1)c1cccc([N+](=O)[O-])c1O`, 2.17% (active).
For `O=C(Nc1ccccc1)c1cc(Cl)ccc1O` the value was 47.6%.
As for `CCOC(=O)C1CCN(c2ccc(N3C[C@@H](CNCc4ccc(C(=N)N)cc4)OC3=O)cc2)CC1`, the growth was 100%.
For `Nc1ccc(C(=O)c2ccc(N)c(Br)c2)cc1Br` the value was -0.913% (active); for `COc1ccc(-n2cnc3cc(C(=O)N4CCCCC4)ccc32)cc1`, 103%.
For `O=C1NC(=C(Cl)Cl)/C(=N/S(=O)(=O)N2CCC(C3(C(F)(F)F)N=N3)CC2)N1` the value was 32.7%; for `COC(=O)c1cc(N=C2NC(=O)/C(=C/C=C/c3ccccc3)S2)ccc1O`, 17.5%; for `O=C(Nc1nc(C(=O)N2CCN(C(c3ccccc3)c3ccccc3)CC2)cs1)c1ccc(NC2CCCCC2)c([N+](=O)[O-])c1`, 104%.
For `CCCCN(CCCC)CCc1c(C)cc(C)c(CCN(CCCC)CCCC)c1O` the value was 0.281% (active); for `N#Cc1cnc2ccc(-c3cnc4n[nH]nc4c3)cc2c1N1CCc2cc(F)c(Cl)cc21`, -13.9% (active).
Consider `NC(=O)C1CC2C=CC1C2` (stereo not given), for which the growth was 109%.
The figure for `O=[N+]([O-])c1ccc(-c2nc(Cl)c3c(n2)CCCC3)o1` is 54.1%; for `CCN(CC)CC(O)CNc1c2ccc(Cl)cc2nc2ccc(OC)cc12` (stereo not given) it is -48.3% (active).
For the molecule `CCCn1cc(/C=N\N=C2\C(=O)Nc3ccc(C)cc32)c2ccccc21`, the growth was 25.2%.
On to `CCN(CC)c1cc(C)c2cc(NC(=O)c3cccc(OC)c3)ccc2n1`, for which the growth was 83.9%.
For `COc1cc(C)cc2oc3oc(=O)c(-c4nc5ccccc5s4)cc3c(=O)c12`, the growth was 104%.
On to `Cn1cc(-c2ncnc3ccc(-c4cnc(Cl)c(NS(C)(=O)=O)c4)cc23)c2ccccc21`, for which the growth is -1.16% (active).
For `CN1CCC[C@]2(C)[C@H]3CC[C@@H]4[C@@H]5[C@H]6OC[C@@]5(CCC6(C)C)CC[C@@]4(C)[C@]3(C)CC[C@H]2C1(C)C` the value was 82%; for `CCCCC/C(C)=N\NC(N)=S`, -6.78% (active); for `O=[N+]([O-])c1ccc(Nc2nc(NCCN3CCOCC3)ncc2[N+](=O)[O-])cc1`, 70.8%.
